In the supplement of paper PMC11732987, “Enantioselective OTUD7B fragment discovery through chemoproteomics screening and high-throughput optimisation” (Communications Chemistry, 2025):

What was measured:
Experiment in all cases: log2 ratio of Biotin-Ahx-Ub-VS probe labelling (fragment/DMSO); higher = less target engagement (more negative = stronger competition), active = hit call of the paper (q ≤ 0.05, log2 ratio ≤ -1)
Conditions in all cases: compound concentration: 200 uM; treatment time: 3 h
[1] = biological target: T1, USP19 (UniProt O94966)
T1 sequence (whole entry): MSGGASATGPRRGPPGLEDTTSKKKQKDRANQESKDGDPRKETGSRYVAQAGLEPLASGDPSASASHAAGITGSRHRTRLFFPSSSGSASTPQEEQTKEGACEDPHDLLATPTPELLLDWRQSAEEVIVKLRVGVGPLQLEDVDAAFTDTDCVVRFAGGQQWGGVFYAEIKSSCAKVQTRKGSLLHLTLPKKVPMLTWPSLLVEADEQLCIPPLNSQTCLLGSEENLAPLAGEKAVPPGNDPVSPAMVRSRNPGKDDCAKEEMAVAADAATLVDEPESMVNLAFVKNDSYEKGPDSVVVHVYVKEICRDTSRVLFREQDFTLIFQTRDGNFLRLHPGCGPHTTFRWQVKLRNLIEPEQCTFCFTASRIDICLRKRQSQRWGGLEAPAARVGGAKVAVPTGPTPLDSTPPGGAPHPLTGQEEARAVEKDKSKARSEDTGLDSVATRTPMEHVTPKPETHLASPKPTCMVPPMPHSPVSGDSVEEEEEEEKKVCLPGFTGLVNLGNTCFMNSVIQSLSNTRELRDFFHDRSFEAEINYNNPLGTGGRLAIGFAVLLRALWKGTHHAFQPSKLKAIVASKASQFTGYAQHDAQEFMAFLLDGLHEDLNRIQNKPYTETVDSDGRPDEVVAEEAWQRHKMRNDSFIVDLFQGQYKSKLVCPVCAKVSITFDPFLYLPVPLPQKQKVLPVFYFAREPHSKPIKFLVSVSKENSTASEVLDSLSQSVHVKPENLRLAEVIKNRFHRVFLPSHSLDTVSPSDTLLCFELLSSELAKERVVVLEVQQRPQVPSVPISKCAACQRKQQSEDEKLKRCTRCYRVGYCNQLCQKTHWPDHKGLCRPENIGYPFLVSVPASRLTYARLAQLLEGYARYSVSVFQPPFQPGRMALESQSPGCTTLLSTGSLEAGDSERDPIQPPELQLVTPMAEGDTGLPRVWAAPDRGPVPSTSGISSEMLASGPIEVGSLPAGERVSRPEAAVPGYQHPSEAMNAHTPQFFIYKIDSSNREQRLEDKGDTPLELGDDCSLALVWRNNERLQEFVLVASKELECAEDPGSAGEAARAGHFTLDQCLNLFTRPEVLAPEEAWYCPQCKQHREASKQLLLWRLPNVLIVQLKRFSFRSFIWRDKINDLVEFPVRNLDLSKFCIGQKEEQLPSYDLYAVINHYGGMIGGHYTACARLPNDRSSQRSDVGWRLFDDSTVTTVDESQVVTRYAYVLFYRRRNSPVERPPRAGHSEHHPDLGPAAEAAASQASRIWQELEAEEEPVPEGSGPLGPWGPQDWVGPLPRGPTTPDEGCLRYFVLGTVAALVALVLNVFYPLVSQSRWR
Summary of the method: (§1)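 HEK293T lysate in Tris/CHAPS/IGEPAL buffer with protease inhibitors (495 µg per sample) was given fragment at 200 µM or vehicle for 3 h, in triplicate. It then received Biotin-Ahx-Ub-VS at 0.5 µM final for 1 h. Labelled DUBs were NeutrAvidin-enriched, digested with LysC and trypsin, and run by diaPASEF LC-MS/MS. Values are average log2 fragment/vehicle ratios by unpaired t-test on global-median-normalised Spectronaut quantities of proteins with ≥2 unique peptides.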

[2] = biological target: T2, USP22 (UniProt Q9UPT9)
T2 sequence (whole entry): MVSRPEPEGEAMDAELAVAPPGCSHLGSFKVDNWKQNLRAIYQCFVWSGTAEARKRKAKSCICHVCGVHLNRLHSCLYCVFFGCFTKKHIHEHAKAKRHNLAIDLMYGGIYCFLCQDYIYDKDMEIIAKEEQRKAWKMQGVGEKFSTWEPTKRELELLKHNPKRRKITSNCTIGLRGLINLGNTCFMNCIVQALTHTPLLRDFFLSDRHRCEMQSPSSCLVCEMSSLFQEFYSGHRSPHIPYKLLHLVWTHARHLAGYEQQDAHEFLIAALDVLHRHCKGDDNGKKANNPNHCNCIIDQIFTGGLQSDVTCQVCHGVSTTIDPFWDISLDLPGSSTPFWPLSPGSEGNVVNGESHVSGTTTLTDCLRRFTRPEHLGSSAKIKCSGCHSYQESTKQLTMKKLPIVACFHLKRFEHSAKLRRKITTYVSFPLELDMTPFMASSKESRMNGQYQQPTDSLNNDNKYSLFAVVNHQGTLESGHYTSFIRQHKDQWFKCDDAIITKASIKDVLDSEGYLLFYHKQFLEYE
Summary of the method: as §1

[3] = biological target: USP24 (UniProt Q9UPU5)
Summary of the method: as §1

[4] = biological target: T3, USP25 (UniProt Q9UHP3)
T3 sequence (whole entry): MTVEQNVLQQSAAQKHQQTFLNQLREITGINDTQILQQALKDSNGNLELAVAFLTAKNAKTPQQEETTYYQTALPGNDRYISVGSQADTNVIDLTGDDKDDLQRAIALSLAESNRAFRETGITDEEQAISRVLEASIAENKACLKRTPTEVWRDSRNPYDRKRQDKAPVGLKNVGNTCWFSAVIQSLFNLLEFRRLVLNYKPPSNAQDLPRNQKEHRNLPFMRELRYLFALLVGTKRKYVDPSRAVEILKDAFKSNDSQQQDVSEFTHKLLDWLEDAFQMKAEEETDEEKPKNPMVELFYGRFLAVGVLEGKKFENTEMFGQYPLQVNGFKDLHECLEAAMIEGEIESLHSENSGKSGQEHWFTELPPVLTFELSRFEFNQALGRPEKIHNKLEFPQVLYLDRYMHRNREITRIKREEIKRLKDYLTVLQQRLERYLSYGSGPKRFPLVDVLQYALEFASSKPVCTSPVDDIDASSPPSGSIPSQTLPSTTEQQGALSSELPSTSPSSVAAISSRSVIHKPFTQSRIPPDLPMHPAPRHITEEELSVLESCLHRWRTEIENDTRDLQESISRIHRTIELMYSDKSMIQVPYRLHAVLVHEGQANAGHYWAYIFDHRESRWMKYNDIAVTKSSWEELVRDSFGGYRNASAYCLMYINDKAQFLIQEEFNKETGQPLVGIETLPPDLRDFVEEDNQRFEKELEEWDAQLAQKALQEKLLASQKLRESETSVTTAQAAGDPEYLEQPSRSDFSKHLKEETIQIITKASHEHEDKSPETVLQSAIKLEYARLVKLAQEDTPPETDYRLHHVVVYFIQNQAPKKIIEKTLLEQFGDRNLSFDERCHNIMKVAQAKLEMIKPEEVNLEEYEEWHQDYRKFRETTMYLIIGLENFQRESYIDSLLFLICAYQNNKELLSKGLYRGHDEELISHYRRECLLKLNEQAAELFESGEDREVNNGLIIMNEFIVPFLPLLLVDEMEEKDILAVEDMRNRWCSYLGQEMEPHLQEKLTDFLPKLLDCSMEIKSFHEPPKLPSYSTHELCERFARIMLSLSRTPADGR
Summary of the method: as §1

[5] = biological target: T4, USP28 (UniProt Q96RU2)
T4 sequence (whole entry): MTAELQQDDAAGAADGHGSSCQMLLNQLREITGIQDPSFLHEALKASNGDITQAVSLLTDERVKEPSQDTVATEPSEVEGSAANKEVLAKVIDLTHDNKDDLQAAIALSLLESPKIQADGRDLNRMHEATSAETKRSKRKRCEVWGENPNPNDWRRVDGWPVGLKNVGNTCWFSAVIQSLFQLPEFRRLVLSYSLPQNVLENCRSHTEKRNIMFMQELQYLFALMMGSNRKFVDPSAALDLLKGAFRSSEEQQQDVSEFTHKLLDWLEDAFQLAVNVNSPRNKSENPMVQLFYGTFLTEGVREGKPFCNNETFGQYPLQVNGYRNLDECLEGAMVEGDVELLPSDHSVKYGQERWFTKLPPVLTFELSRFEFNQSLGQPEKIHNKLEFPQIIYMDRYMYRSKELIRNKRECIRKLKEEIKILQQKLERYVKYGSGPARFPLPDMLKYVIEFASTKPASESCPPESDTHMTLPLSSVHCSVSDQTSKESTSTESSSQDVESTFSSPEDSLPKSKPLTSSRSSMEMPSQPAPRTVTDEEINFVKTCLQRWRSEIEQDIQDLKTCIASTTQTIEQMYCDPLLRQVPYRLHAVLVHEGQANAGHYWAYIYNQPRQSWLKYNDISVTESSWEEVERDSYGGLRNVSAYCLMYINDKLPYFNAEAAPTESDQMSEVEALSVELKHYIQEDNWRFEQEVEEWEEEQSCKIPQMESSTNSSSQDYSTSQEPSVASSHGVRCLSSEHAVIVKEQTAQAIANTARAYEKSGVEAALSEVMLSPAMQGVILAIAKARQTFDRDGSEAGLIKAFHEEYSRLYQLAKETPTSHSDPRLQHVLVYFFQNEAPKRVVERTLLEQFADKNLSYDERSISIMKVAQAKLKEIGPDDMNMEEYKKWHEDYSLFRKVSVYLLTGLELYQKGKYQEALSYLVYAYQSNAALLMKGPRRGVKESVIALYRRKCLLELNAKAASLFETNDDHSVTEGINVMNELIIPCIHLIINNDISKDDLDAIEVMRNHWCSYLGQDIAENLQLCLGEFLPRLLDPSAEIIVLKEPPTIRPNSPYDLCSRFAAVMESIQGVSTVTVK
Summary of the method: as §1

Measured: log2 ratio of Biotin-Ahx-Ub-VS probe labelling

USP24, sequence (Q9UPU5 whole entry): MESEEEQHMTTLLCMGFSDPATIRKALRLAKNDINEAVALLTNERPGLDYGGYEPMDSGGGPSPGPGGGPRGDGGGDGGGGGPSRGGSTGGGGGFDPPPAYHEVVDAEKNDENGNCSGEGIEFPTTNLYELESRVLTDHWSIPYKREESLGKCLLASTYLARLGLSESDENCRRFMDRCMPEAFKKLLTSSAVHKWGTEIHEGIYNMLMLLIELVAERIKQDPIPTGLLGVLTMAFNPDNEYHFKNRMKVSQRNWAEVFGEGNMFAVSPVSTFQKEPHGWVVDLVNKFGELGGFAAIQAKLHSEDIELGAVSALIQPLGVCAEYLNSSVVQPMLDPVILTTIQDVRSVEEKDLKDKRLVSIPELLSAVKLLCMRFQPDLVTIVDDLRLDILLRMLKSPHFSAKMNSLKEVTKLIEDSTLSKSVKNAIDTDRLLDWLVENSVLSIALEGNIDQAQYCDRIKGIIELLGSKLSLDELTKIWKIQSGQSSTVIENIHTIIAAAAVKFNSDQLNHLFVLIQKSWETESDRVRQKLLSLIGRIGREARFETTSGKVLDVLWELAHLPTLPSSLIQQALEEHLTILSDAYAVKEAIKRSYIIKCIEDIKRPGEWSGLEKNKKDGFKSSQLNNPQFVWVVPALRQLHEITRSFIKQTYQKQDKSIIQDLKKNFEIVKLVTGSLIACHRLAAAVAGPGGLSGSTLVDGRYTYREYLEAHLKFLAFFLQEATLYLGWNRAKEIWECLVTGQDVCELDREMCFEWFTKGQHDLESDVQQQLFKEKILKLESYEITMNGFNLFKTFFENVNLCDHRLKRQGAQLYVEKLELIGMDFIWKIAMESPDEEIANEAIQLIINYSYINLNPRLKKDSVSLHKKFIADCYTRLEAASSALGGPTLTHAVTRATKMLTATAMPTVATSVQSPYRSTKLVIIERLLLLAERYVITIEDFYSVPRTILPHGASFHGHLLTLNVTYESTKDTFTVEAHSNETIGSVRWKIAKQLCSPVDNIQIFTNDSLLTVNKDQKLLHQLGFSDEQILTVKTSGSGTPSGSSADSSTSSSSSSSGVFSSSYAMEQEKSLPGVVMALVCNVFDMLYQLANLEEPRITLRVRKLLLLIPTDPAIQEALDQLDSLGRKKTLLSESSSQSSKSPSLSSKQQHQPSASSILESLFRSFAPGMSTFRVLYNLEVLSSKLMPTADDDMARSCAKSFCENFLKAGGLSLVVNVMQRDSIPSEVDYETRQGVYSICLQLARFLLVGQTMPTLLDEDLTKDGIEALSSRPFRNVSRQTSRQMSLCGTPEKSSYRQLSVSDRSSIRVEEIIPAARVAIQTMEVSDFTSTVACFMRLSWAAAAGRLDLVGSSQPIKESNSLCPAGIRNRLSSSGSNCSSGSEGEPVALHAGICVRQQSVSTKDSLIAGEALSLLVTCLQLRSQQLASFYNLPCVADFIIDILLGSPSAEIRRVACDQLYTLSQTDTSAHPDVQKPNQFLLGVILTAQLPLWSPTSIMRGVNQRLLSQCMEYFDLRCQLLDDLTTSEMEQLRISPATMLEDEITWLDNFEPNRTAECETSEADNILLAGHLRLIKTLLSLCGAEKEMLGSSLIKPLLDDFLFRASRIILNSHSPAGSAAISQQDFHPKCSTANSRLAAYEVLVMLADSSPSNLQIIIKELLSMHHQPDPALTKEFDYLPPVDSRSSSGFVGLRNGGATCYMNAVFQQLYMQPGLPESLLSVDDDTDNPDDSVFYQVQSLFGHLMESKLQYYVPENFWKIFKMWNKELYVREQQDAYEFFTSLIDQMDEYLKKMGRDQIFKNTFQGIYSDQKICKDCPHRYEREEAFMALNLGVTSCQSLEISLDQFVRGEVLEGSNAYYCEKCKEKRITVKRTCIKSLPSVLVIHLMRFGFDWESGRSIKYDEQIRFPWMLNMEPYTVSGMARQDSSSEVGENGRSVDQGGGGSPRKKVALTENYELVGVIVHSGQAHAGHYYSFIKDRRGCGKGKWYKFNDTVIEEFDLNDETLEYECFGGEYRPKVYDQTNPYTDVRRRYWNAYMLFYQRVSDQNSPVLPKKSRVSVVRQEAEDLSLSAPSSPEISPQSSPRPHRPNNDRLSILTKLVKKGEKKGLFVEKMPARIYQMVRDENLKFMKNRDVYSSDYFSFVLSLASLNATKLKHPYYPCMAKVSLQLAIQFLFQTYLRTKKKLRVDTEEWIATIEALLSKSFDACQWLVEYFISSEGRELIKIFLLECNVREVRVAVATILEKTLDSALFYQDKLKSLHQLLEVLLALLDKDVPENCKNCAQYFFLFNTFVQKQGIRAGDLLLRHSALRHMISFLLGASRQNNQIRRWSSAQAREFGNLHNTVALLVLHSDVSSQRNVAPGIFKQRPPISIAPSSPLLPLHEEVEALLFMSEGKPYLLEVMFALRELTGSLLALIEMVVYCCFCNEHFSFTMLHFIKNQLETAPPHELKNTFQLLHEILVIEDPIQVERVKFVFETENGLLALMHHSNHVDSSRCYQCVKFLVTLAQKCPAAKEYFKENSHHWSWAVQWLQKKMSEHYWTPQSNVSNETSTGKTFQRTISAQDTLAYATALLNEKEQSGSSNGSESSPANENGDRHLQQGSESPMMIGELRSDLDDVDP

COc1ccccc1C(C)NC(=O)CCl (stereo not given)
inactive: [1] -0.243 | [2] -0.46 | [3] -0.363 | [4] -0.536 | [5] -0.666
